Unmarked numbers belong to inactive results. Inconclusive results are not listed. Calls of active or inactive are those of the source. Unless noted, calls follow the shape of the dose curve; as a rule, active = well fitted curve in either direction with a large enough effect (not every such curve was filed as active); inconclusive = small, poorly fitted or top-dose-only effect, or another doubt; inactive = flat fitted curve, though single readings scatter.
What was measured:
[1] = AP1 Signaling Pathway (AID 357); conditions: ME-180 AP-1-bla reporter, EGF-induced, beta-lactamase ratio, 5 h; at 17.2 µM (top of the series) unless noted;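 also: ME-180 reporter cells stimulated with EGF at its EC50 level; % is scaled to controls: 0 for no effect and ±100 for the full control effect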
How it was run: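 Cells are seeded overnight, exposed to compound titrations and an EC50 level of EGF for 5 hours at 37 °C, then loaded with CCF4 dye for 2.5 hours. Beta-lactamase activity under the AP-1 element is read as a blue/green ratio.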

[2] = NFAT Signaling Pathway (AID 444); conditions: Jurkat NFAT-bla M1, carbachol, beta-lactamase ratio, 5 h; at 17.2 µM (top of the series) unless noted;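 also: carbachol stimulus at about its EC50 of 1 µM final; % is scaled to controls: 0 for no effect and ±100 for the full control effect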
How it was run: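 Jurkat cells with NFAT-driven β-lactamase reporter and co-expressed M1 receptor, stimulated with carbachol (final 1 uM, ~EC50), compound titration, 5 h at 37 °C. CCF4 loaded 1 h at RT; 460/530 nm ratio gave %activity and AC50.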

[3] = Stat Signaling Pathway (AID 446); conditions: ME-180 SIE beta-lactamase reporter, IL-6 stimulated, 5 h; at 17.2 µM (top of the series) unless noted;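 also: ME-180 cervical cancer cells given 40 pM IL-6 alongside compound; SIE-controlled beta-lactamase reporter measured as 460/530 nm FRET emission ratio; % is scaled to controls: 0 for no effect and ±100 for the full control effect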
How it was run: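 ME-180 cells carrying a SIE-driven beta-lactamase reporter are stimulated with 40 pM IL-6 for 5 h at 37C in the presence of compound. The 460/530 nm FRET substrate ratio is read after 2.5 h at RT. Data are normalised to 300 pM IL-6 and to 125 nM JAK inhibitor controls.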

[4] = target: Cytochrome P450 1A2 (Homo sapiens) (UniProt P05177); assay: p450-cyp1a2 (AID 410; calls by dose curve; also: potency is read from the fitted curve at half-maximal effect;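 as to activity change, negative = inhibition: -100% = full effect of reference inhibitor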)
How it was run: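 20nM CYP1A2 with 100uM Luciferin-ME (at Km) in 100mM KPO4; compound preincubated 10 min, NADPH regeneration added, 60 min at room temperature. Luciferin quantified by luminescence after detection reagent; normalized to 57 uM furafylline.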

[5] = target: Mitogen-activated protein kinase 10 (Mus musculus) (UniProt Q61831); assay: JNK3 AlphaScreen Assay (AID 530);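 also: kinase came from lysate of stimulated human HepG2 cells; signal reports phosphorylation of biotinylated GST-cJun 1-79 at Ser73 with 10 µM ATP; % is scaled to controls: 0 for no effect and ±100 for the full control effect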
How it was run: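 Pre-activated (IL-1β/TNFα) JNK3 in HepG2 lysates phosphorylates biotin-GST-cJun(1-79), 10 uM ATP; anti-phospho-cJun(Ser73) AlphaScreen read at room temperature, pH 7.6 Tris buffer. Compounds pre-incubated 15 min as titrations.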

[6] = target: 3',5'-cyclic-AMP phosphodiesterase 4B (Homo sapiens) (UniProt Q07343); assay: qHTS Assay for Inhibitors of PDE-IV (AID 607; active = well fitted activation curve with a large enough effect in the main read-out, with a control signal flat, not every such curve was filed as active; also: % of control where 0% means no effect)
How it was run: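 HEK293 ACTOne cells with CNG channel (1000/well), endogenous PDE4; membrane potential dye, compounds up to 22.9 uM final. Fluorescence Ex 535/Em 590; RO 20-1724 (100 uM final) as reference.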

[7] = target: Glucocorticoid receptor (Homo sapiens) (UniProt P04150); assay: GR-GFP Redistribution (AID 450;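 active = compounds whose dose series gives a full or clear partial fitted curve of increased nuclear translocation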; also: potency is read from the fitted curve at half-maximal effect)
[8] = target: Glucocorticoid receptor (Homo sapiens) (UniProt P04150); assay: GR-EFC Redistribution (AID 451; calls by dose curve; also: potency is read from the fitted curve at half-maximal effect); conditions: CHO-K1 GR-EFC translocation, beta-gal luminescence, 2 h
How it was run: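 CHO-K1 cells expressing nuclear EA and GR-ED fragments of b-gal; compounds titrated up to 46 uM final, 2 h at 37 C. GR nuclear translocation read as complemented b-gal luminescence after 1 h RT detection.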

[9] = target: Guanine nucleotide-binding protein G(i) subunit alpha-1 (Homo sapiens) (UniProt P63096); assay: qHTS Assay for Inhibitors of RGS12 GoLoco Motif Activity (Green Fluorophore) (AID 879; active = well fitted curve in the direction sought with a large enough effect; an effect the other way counts as inactive or inconclusive;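 also: 0% = labeled peptide with Gαi1 and full inhibition = labeled peptide alone without protein; negative values mean loss of peptide binding seen as reduced polarization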)
How it was run: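 Fluorescence polarization assay: 50 nM Gαi1 with 10 nM FITC-labeled RGS12 GoLoco peptide in 10 mM Tris pH 7.5, 150 mM NaCl, 0.1 mM GDP, 0.05% NP40, 10 min at room temperature with compound.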

[10] = qHTS Assay for Identification of Small Molecule Agonists for Thrombopoietin (TPO) Signaling Pathway (AID 917; active = well fitted curve in the direction sought with a large enough effect; an effect the other way counts as inactive or inconclusive; also: % is scaled to controls: 0 for no effect and ±100 for the full control effect)
How it was run: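 Reporter: GpIIb promoter–luciferase in murine Ba/F3 expressing human TPO receptor. Pre-starved of IL-3 overnight; compounds with 26 pM TPO, 24 hrs, 37 C/5% CO2; luminescence read.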

[11] = target: Pyruvate kinase (Leishmania mexicana) (UniProt Q27686); assay: qHTS Validation Assay for Inhibitors of Leishmania Mexicana Pyruvate Kinase (AID 945; active = well fitted curve in the direction sought with a large enough effect; an effect the other way counts as inactive or inconclusive;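 also: 0% = DMSO only neutral control wells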)
How it was run: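 Luminescent ATP detection (PKLight) after a 1 h room-temperature reaction of 0.2 nM LmPYK E451W mutant with 0.5 mM PEP and 0.1 mM ADP at pH 7.2. Activity is normalized to DMSO-only control wells.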

[12] = target: Pyruvate kinase PKM (Homo sapiens) (UniProt P14618); assay: qHTS Assay for Activators of Human Muscle Pyruvate Kinase (AID 954; active = well fitted curve in the direction sought with a large enough effect, not every such curve was filed as active;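 also: 0% = uninhibited enzyme and -100% = no enzyme or full thiadiazolimine inhibition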)
How it was run: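 Purified human PKM2 (0.1 nM) with 0.5 mM PEP (Km) and 0.1 mM ADP in 50 mM imidazole pH 7.2, KCl, MgCl2, 1 h at room temperature; ATP formed read by coupled luciferase luminescence. Normalized to no-enzyme/110 uM thiadiazolimine inhibition; 0.3 nM enzyme column for activation.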

[13] = target: Alpha-galactosidase A (Homo sapiens) (UniProt P06280); assay: Counterscreen for Glucocerebrosidase Inhibitors: qHTS Assay for Human alpha-Galactosidase at pH 4.5 (AID 992; active = well fitted curve in the direction sought with a large enough effect; an effect the other way counts as inactive or inconclusive; also: 0% is about no effect)
How it was run: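 Human enzyme (2 nM) with 80 uM 4-methylumbelliferyl alpha-D-galactopyranoside in 50 mM citric acid, 0.005% Tween-20, pH 4.5, 20 min at room temperature. Compounds 0.7 nM–77 uM; fluorescence Ex 365/Em 440 after pH 10 stop; AC50 from Hill fits.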

[14] = target: alpha-glucosidase (Oryza sativa, rice) (UniProt Q653V4); assay: Counterscreen for Glucocerebrosidase Inhibitors: qHTS Assay for Rice alpha-Glucosidase at pH 5.0 (AID 997; active = well fitted curve in the direction sought with a large enough effect; an effect the other way counts as inactive or inconclusive;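 also: 0% = full activity with enzyme and -100% = basal without enzyme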)
How it was run: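 Rice alpha-glucosidase (4 nM final) with 400 uM 4-methylumbelliferyl-alpha-D-glucopyranoside in citrate buffer pH 5.0, 20 min at room temperature, stopped at pH 10; fluorescence 365/440 nm, compounds 0.7 nM–77 uM, AC50 from Hill fits.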

[15] = qHTS Assay for Identification of Small Molecule Agonists for Hypoxia Response Element Signaling Pathway (AID 914; active = well fitted activation curve with a large enough effect in the signal ratio, with a control signal flat, not every such curve was filed as active; the % refers to the signal ratio; also: % of control where 0% means no effect); conditions: ME-180 (cervical carcinoma) HRE-bla reporter, beta-lactamase ratio, CoCl2, 17 h; activation: hits give high values
How it was run: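 HRE-bla ME-180 cells, overnight plating in Opti-MEM with 0.5% dialyzed FBS; cpd titration + EC50 CoCl2, 17 h, 37 degrees Celsius; CCF4 2.5 h RT; 460/530 nm ratio; AC50.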

[16] = target: Cytochrome P450 3A4 (Homo sapiens) (UniProt P08684); assay: qHTS Assay for Activators of Cytochrome P450 3A4 (AID 885; active = well fitted curve in the direction sought with a large enough effect; an effect the other way counts as inactive or inconclusive; also: nearly all actives have a fitted effect of over 65% in size)
How it was run: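 Human CYP3A4 (20 nM) with Luciferin-PPXE at 25 uM (its KM) in 200 mM KPO4; 10 min compound preincubation, then NADPH regeneration and 60 min reaction at RT. Luciferin read by luminescence; normalized to 57 uM ketoconazole full inhibition.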

[17] = target: Muscarinic acetylcholine receptor M1 (Rattus norvegicus) (UniProt P08482); assay: qHTS Assay for Antagonists of Acetylcholine Muscarinic M1 Receptor: Kinetic Measurement of Intracellular Calcium Response (AID 943; active = well fitted curve in the direction sought with a large enough effect; an effect the other way counts as inactive or inconclusive; also: nearly all actives have a fitted effect of over 75% in size)
How it was run: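 CHO cells expressing rat M1 receptor, Fluo-4 loaded, preincubated 10 min with compound, then stimulated with EC80 carbachol (100 nM final). Kinetic calcium fluorescence over 4 min; response taken as peak over basal signal.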

[18] = target: Muscarinic acetylcholine receptor M1 (Rattus norvegicus) (UniProt P08482); assay: qHTS Assay for Antagonists of Acetylcholine Muscarinic M1 Receptor: Measurement of IP-One Response (AID 944; active = well fitted curve in the direction sought with a large enough effect; an effect the other way counts as inactive or inconclusive; also: nearly all actives have a fitted effect of over 75% in size)
How it was run: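 CHO cells stably expressing rat M1, pretreated 10 min with compound, then stimulated 30 min with carbachol at EC80 (200 nM) in LiCl-containing buffer pH 7.4; IP1 accumulation read by HTRF competition (665/620 nm).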

Chain of 3',5'-cyclic-AMP phosphodiesterase 4B (Homo sapiens) (Q07343 whole entry, looked up): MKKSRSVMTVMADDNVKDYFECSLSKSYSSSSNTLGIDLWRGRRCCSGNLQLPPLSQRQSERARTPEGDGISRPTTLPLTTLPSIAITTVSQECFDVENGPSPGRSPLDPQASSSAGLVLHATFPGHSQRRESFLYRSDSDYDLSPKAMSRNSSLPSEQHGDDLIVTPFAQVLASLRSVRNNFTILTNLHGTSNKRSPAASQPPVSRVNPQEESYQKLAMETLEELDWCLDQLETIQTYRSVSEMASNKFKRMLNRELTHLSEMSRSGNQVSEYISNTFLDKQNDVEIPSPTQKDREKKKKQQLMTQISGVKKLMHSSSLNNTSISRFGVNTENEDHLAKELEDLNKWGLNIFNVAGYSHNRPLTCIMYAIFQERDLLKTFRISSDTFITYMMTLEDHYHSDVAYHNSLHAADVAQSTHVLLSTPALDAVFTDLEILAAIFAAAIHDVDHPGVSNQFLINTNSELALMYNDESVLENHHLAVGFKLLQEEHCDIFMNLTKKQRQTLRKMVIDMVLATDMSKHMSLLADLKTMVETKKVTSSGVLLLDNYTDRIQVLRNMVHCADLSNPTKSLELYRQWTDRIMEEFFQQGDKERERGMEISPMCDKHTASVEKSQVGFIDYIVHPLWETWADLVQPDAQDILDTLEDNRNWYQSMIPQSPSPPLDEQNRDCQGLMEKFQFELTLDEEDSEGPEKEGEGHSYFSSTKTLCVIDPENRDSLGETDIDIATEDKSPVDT
Chain of Cytochrome P450 1A2 (Homo sapiens) (P05177 whole entry, looked up): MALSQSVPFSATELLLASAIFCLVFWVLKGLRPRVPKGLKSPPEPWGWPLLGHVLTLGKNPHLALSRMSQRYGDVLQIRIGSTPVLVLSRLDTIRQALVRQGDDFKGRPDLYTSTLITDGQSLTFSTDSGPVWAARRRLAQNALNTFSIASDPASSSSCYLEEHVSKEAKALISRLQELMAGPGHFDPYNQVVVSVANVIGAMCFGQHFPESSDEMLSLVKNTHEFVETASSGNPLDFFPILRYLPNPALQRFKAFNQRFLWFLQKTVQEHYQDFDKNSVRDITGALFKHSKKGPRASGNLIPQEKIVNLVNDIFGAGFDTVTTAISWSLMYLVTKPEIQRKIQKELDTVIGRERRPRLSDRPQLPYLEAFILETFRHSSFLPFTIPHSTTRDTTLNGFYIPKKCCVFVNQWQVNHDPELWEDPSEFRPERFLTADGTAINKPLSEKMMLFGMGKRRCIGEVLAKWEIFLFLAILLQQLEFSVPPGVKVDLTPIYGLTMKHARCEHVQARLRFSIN
Chain of Glucocorticoid receptor (Homo sapiens) (P04150 whole entry, looked up, the tested form may be a part): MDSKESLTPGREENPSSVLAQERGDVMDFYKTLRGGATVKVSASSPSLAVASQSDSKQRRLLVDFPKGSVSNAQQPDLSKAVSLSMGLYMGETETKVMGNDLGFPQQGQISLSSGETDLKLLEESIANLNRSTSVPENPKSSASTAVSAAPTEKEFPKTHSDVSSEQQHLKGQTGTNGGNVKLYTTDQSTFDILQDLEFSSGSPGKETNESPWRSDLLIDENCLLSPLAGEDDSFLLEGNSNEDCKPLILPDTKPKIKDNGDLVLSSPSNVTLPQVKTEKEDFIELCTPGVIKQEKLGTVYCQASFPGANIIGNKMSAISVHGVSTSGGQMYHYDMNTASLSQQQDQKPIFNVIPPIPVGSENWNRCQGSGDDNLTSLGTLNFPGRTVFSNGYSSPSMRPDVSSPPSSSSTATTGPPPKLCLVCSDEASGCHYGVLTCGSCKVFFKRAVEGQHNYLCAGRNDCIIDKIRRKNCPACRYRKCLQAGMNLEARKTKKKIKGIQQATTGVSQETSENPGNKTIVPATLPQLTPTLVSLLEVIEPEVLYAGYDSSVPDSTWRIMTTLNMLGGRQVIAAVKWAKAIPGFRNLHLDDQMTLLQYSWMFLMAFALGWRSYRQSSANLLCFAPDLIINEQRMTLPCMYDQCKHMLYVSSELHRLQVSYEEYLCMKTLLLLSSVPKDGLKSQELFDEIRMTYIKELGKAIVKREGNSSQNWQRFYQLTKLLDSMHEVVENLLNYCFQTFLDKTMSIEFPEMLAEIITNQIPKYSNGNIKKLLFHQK
Chain of Muscarinic acetylcholine receptor M1 (Rattus norvegicus) (P08482 whole entry, looked up): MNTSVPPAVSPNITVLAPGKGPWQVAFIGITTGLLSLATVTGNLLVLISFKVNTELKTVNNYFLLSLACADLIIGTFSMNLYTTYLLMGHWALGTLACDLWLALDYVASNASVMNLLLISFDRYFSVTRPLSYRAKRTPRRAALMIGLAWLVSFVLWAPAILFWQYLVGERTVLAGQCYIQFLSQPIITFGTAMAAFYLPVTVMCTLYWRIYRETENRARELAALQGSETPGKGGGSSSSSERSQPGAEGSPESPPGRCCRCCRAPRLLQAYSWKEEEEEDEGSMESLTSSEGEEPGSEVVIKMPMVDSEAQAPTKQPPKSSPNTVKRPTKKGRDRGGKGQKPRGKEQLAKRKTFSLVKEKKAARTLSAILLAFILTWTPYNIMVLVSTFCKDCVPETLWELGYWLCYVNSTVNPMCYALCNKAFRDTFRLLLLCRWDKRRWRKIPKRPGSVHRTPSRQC
Chain of Pyruvate kinase (Leishmania mexicana) (Q27686 2-499 E452W): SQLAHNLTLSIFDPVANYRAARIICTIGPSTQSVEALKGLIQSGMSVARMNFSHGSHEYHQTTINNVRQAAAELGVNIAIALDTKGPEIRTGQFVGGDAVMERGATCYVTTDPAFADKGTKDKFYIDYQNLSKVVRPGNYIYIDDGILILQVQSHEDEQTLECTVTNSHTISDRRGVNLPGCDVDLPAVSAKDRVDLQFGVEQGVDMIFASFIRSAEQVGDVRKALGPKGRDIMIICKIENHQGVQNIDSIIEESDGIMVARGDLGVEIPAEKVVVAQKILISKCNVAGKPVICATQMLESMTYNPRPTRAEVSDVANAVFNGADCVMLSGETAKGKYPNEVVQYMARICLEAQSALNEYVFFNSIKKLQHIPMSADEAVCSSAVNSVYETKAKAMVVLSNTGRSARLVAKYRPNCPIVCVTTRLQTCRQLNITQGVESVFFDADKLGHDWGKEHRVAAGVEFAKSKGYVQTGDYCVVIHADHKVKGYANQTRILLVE
Chain of Pyruvate kinase PKM (Homo sapiens) (P14618 whole entry, looked up): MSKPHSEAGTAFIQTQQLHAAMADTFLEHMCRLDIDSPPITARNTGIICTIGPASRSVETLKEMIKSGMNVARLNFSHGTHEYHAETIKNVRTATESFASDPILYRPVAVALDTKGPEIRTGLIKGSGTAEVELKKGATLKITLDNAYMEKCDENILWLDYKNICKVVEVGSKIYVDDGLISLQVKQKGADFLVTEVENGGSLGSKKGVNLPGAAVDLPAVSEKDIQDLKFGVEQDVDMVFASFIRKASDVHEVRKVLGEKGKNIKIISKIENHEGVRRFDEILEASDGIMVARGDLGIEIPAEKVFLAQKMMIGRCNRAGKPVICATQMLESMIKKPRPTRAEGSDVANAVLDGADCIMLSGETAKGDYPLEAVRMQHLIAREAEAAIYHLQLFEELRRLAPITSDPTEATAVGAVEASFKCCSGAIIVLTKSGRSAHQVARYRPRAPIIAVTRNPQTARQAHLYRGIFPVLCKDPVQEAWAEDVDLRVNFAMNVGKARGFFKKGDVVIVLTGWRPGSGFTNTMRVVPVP
Chain of Alpha-galactosidase A (Homo sapiens) (P06280 whole entry, looked up): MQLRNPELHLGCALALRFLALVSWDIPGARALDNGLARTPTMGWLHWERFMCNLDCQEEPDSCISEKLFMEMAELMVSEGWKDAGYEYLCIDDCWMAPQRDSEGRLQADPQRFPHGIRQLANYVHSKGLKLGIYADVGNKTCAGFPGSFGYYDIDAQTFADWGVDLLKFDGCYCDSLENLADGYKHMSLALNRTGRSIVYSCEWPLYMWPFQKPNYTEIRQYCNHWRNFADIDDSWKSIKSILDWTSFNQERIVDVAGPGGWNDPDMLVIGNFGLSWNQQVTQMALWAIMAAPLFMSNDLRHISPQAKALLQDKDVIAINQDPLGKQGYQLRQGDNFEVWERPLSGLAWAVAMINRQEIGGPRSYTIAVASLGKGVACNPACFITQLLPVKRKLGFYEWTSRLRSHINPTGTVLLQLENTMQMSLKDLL
Chain of Guanine nucleotide-binding protein G(i) subunit alpha-1 (Homo sapiens) (P63096 whole entry, looked up): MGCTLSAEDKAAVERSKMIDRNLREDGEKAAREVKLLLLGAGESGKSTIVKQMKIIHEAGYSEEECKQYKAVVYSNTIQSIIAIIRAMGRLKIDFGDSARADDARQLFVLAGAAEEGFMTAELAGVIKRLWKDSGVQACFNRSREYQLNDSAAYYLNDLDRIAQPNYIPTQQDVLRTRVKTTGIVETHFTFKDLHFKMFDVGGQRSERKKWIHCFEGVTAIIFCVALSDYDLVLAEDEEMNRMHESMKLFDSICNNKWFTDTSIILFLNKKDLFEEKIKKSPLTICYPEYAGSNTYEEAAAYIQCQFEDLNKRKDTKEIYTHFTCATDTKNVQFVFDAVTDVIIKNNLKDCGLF
Chain of Cytochrome P450 3A4 (Homo sapiens) (P08684 whole entry, looked up): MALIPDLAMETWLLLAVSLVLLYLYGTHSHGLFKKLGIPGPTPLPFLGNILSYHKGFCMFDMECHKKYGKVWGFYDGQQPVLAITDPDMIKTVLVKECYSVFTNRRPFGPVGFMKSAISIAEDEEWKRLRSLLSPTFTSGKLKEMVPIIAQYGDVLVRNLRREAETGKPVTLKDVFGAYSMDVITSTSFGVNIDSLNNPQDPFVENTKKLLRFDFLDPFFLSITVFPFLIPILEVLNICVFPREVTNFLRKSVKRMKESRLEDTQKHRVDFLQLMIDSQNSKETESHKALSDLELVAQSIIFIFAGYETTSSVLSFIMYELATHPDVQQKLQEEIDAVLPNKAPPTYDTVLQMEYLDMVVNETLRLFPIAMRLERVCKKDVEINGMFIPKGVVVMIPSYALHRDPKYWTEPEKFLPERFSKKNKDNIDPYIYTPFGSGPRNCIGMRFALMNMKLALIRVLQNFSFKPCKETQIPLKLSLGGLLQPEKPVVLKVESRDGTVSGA

For `COc1cc(N2CCCC2)c(OC)cc1/C=c1/sc2nc3ccccc3n2c1=O`, the activity change, negative = inhibition [1] was -3.35%, the activity change, negative = inhibition [2] was -23% and the activity, negative = inhibition [3] was -0.381%.
In the case of `N#Cc1ccc(OC(=O)c2ccc(N=C(N)N)cc2)cc1`, the activity change, negative = inhibition [1] is reported as -0.971% [at 7.69 µM], the Potency [4] is reported as 2.51 µM (active) and the activity, negative = inhibition [3] is reported as -5.61% [at 7.69 µM]. The activity change, negative = inhibition [5] was 1.07% [at 11.4 µM] and the Potency [6] was “inactive”.
Work on `O=C(C(c1ccccc1)N1CCOCC1)N1CCOCC1` (configuration not stated) yielded an activity change, negative = inhibition [1] of 27.9%, an activity change, negative = inhibition [2] of 7.74% and an activity, negative = inhibition [3] of 13.8%. The Potency [7] was greater than 20.6 µM.
In the case of `CCCCCCCCCCCCCCCCCCOC[C@@H](COP(=O)([O-])OCC[N+](C)(C)C)OC`, the activity change, negative = inhibition [1] is reported as 29% [at 38 µM], the Potency [4] is reported as “inactive” and the activity, negative = inhibition [3] is reported as 4.35% [at 38 µM]. For the same compound, the Potency [7] was greater than 46 µM, the Potency [8] was greater than 46 µM and the Potency [5] was “inactive”. The Potency [6] was “inactive”, the outcome [9] was “inactive” and the Potency [10] was “inactive”. The Potency [11] was “inactive”, the outcome [12] was “inactive” and the outcome [13] was “inactive”. For the same compound, the outcome [14] was “inactive”.
Compound `COc1ccc2c(c1)CN([C@H](C)[C@@H]1CC[C@@H]3[C@H]4CC[C@H]5C[C@@H](O)CC[C@@]5(C)[C@H]4CC[C@]31C)CO2` has an activity change, negative = inhibition [1] of 23.1% [at 7.69 µM], an activity change, negative = inhibition [4] of -18% [at 2.29 µM] and an activity, negative = inhibition [3] of -2.48% [at 7.69 µM]. For the same compound, the Potency [7] was greater than 46 µM, the activity change, negative = inhibition [5] was -1.53% [at 11.4 µM] and the Potency [6] was “inactive”. The activation [15] was 15.9%.
With `O=C1[C@@H]2C=CC=CC2=NC(=S)N1CCN1CCC(=C(c2ccc(F)cc2)c2ccc(F)cc2)CC1` the activity change, negative = inhibition [1] was 26.4% [at 38 µM], the Potency [4] was “inactive” and the activity, negative = inhibition [3] was 6.96% [at 38 µM]. The Potency [7] was greater than 46 µM, the Potency [8] was greater than 46 µM and the Potency [5] was “inactive”. The Potency [16] was “inactive”, the Potency [10] was “inactive” and the Potency [17] was “inactive”. The Potency [18] was “inactive”, the Potency [11] was “inactive” and the outcome [12] was “inactive”. For the same compound, the outcome [13] was “inactive” and the outcome [14] was “inactive”.
`CO[C@H]1C[C@@H]2CC[C@@H](C)[C@@](O)(O2)C(=O)C(=O)N2CCCC[C@H]2C(=O)O[C@H]([C@H](C)C[C@@H]2CC[C@@H](O)[C@H](OC)C2)CC(=O)[C@H](C)C=C(C)[C@@H](O)[C@@H](OC)C(=O)[C@H](C)C[C@H](C)C=CC=CC=C1C` gave an activity change, negative = inhibition [1] of 6.13%, an activity change, negative = inhibition [2] of 24.7% and an activity, negative = inhibition [3] of -28.8%.
Compound `Clc1ccccc1-c1nnc2sc(-c3ccco3)nn12` has an activity change, negative = inhibition [1] of -8.96%, an activity change, negative = inhibition [2] of 6.46% and an activity, negative = inhibition [3] of 0.557%.
